Assay outcomes: PubChem, National Center for Advancing Translational Sciences (NCATS)
LASV entry inh: inhibitors of Lassa virus binding or cell entry; Lassa virus pseudotype entry inhibition, cell reporter; Potency, µM (doses to about 37.9 µM), for inactives: top-dose activity change, negative = inhibition, hits mostly inhibitors; 300,000 compounds, 1.2% hits; calls by dose curve; tested in HEK293 cells; further: nearly all actives have a fitted effect of over 50% in size
FMDV antiviral: antivirals against foot and mouth disease virus | FMDV antiviral cell-based qHTS | Potency, µM (doses to about 57.9 µM), for the others: top-dose activity change, negative = inhibition, usual class: inhibitors | 410,000 compounds, 1.2% hits | AID 1159524; calls by dose curve; tested in HEK293T cells; further: read-out not given here; nearly all actives have a fitted effect of over 45% in size
HCV inh: blocks hepatitis C virus. Huh7.5.1 HCVcc-Cre infection, luciferase reporter, 44 h. Potency, µM (series often up to 41.8 µM), for the others: at the top dose activity change, negative = inhibition, actives largely listed as inhibitors. 340,000 compounds, 3.4% hits. AID 651820; active means well fitted inhibition curve with a large enough effect; inconclusive means small, poorly fitted or top-dose-only effect, or another doubt; inactive means no such curve, though single readings can be large or run the other way
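HCVcc-Cre virus at an moi near 0.5 was added right after compound to cells cultured 4 h from seeding (1,000 cells/well). Luciferase activity was determined 44 h later, 15 min after substrate addition at RT.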
VACV mCherry inh: inhibitors of vaccinia virus infection (mCherry reporter signal); Vaccinia virus mCherry reporter infection, fluorescence; Potency, µM (top dose mostly 36.5 µM), without a hit: top-dose activity change, negative = inhibition, hits mostly inhibitors; 310,000 compounds, 0.63% hits; calls by dose curve; tested in A549 cells; further: nearly all actives have a fitted effect of over 35% in size
Vaccinia Venus: inhibitors of vaccinia virus (Venus reporter); Vaccinia virus Venus reporter expression, fluorescence; Potency, µM (highest dose often 36.5 µM), without a hit: at the highest dose activity change, negative = inhibition, most hits filed as inhibitors; 330,000 compounds, 0.46% hits; calls by dose curve; tested in A549 cells; further: nearly all actives have a fitted effect of over 30% in size
MARV entry inh: Marburg virus entry inhibition. 300,000 compounds, 1.8% hits. Marburg virus pseudotyped entry inhibition, cell reporter. Potency, µM (series often up to 37.8 µM), inactives show at the top dose activity change, negative = inhibition, usual class: inhibitors. AID 540276; calls by dose curve; tested in HEK293 cells
An asterisk follows results filed as active; i = inactive; ? = inconclusive; . = no result shown; [ ] = remark or other dose. Hits are enriched below; roughly 5.3% of the tested compounds scored in any of these assays. On the % scale 0 is the no-effect control and ±100 the full control effect; potency means the concentration at half of the fitted maximal effect.

SMILES	LASV entry inh	FMDV antiviral	HCV inh	VACV mCherry inh	Vaccinia Venus	MARV entry inh
CCOC(=O)c1c(CN2CCNCC2)nc2ccc(Cl)cc2c1-c1ccccc1	-29%	-17%	?	10µM*	?	?
Cc1cnc(C)c(-c2cccc3c2OC(CNC(=O)c2cc(C)on2)C3)n1 (centres undefined)	.	15%	.	-16%	2%	.
c1ccc2c(N3CCCCCC3)nc(CN3CCCCC3c3nccs3)nc2c1 (centres undefined)	.	-13%	.	?	-12%	.
COc1cc(=O)n2c(c1C(=O)N(C)Cc1nonc1C)CCN(C(=O)c1cc(C)ccc1C)CC2	.	-9%	.	-3%	-1%	.
Cc1cccc(-n2c(SCC(=O)Nc3ccccc3C)nc3c(oc4ccccc43)c2=O)c1	.	-7%	.	-11%	-12%	-28%[46.1 µM]
COc1cccc2cc(-c3cc(=O)oc4ccc(OC(=O)N(C)C)cc34)oc12	16%[46.1 µM]	-28%	11µM*	i	-3%	-1%[46.1 µM]
CC(=O)COc1ccc2oc(=O)cc(-c3cc4ccccc4o3)c2c1	.	-17%	14µM*	.	.	.
COc1ccc(CNC(=O)COC(=O)c2n[nH]c3ccccc23)cc1OC	?	11µM*	10µM*	.	.	?
CCn1c(COc2ccc(C)cc2)nnc1SCc1nc2ccccc2[nH]1	-14%	?	14µM*	.	.	?
CN(c1ccc(C(=O)NC2CCCC2)cc1)S(=O)(=O)c1ccccc1	?	6%	-7%	2%	4%	-2%[46.1 µM]
COc1ccc(O[C@H]2C=C[C@@H](c3ccccc3)O[C@H]2COC(=O)CCC(C)=NO[C@H](C)CN2CCCc3nc(C)c(C)cc32)cc1	.	.	.	.	.	-24%[14.2 µM]
CC(C)=CCC[C@](C)(O[C@@H]1O[C@H](CO[C@@H]2O[C@H](CO)[C@@H](O)[C@H](O)[C@H]2O)[C@@H](O)[C@H](O)[C@H]1O)C1CC[C@]2(C)C1C(=O)CC1[C@@]3(C)CC[C@H](O[C@H]4O[C@@H](CO)[C@H](O)[C@@H](O)[C@@H]4O)C(C)(C)C3CC[C@]12C (some centres undefined)	.	-13%	14%	i	-5%	.
Cc1ncc2c(c1CNS(=O)(=O)c1cccs1)CCN(C(=O)/C=C/c1cc(F)cc(F)c1)C2	.	-5%	.	-20%	-12%	.
NC(C(=O)O)C(CC(=O)O)c1ccc(Cl)cc1 (centres undefined)	.	-7%	.	-9%	-11%	.
CCN(CC)C(=O)Oc1ccc2oc(=O)cc(-c3cc4cccc(OC)c4o3)c2c1	?	-30%	11µM*	-6%	-14%	?
Cc1cc(-c2ccccc2)nc(N/N=C/c2ccco2)n1	-9%	25%	-29%	.	.	0%
COCCn1c(CNC(=O)c2ccc(C)cc2)nc2cccnc21	-12%[46.1 µM]	-4%	.	-12%	-2%	.
C#CCn1cc(/C=C2\NC(=O)NC2=O)c2ccccc21	-6%[46.1 µM]	-4%	-10%	4.5µM*	-20%	?
COC(=O)/C=C1\N/C(=N\c2nc(C)cc(C)n2)N(c2ccc(C)c(C)c2)C1=O	?	25µM*	-5%	?	?	-16%
CC(NC(=O)Nc1nnc(C(F)(F)F)s1)(C(F)(F)F)C(F)(F)F	3.5µM*	?	2.8µM*	4µM*	2.5µM*	?
COc1cccc(OCCN2CCN(c3ncnc4c3cnn4-c3ccccc3)CC2)c1	-18%	?	7.1µM*	.	.	?
COC(=O)CSC1=C(C#N)C(c2ccc(F)cc2)CC(=O)N1 (centres undefined)	.	-23%	-17%	-20%	-18%	.
Cc1ccc2sc(N(CCCN(C)C)C(=O)c3ccc(S(=O)(=O)N(C)C4CCCCC4)cc3)nc2c1C	13µM*	-4%	?	?	?	?
Cc1cccc2cc(C#N)c(N3CCN(C)CC3)nc12	-4%	-1%	10µM*	.	.	-16%
CC(=O)c1ccc(C(=O)N(CCCN(C)C)c2nc3c(C)c(C)ccc3s2)cc1	?	-22%	.	-11%	-15%	.
SMILES	LASV entry inh	FMDV antiviral	HCV inh	VACV mCherry inh	Vaccinia Venus	MARV entry inh
COC(=O)CSC1=C(C#N)C(c2ccc(C)o2)CC(=O)N1 (centres undefined)	?	-20%	-7%	-3%	-25%	1.8µM*
COc1ccc([C@]23Cc4cc(OC)c(OC)cc4[C@H](O2)C2=C(CC4(CCCCC4)OC2=O)O3)cc1	.	.	.	.	.	2%[14.2 µM]
CSc1ccc2c(c1)C(N1CCN(C)CC1)Cc1ccc(F)cc1S2 (centres undefined)	.	-22%	?	.	.	.
OCC[N+]1(CCc2ccccc2)CCOCC1	.	.	.	i	-5%	.
CC(C)n1cc(/C=C2/NC(=O)NC2=O)c2ccccc21	10%	-17%	?	?	-19%	5%[46.1 µM]
Cc1nc2ccccc2n1CCc1nc2c3ccccc3nc(SCC(=O)NCc3ccco3)n2n1	?	?	?	.	.	10µM*
Cn1nc(CC(=O)NCc2ccc(C(F)(F)F)cc2)c2ccccc2c1=O	-23%	16µM*	?	.	.	?
COc1ccc(N/N=C(/C#N)S(=O)(=O)c2nsc(C)c2C#N)cc1	-19%	32%	6%	.	-12%	-14%
O=C1O/C(=C/c2ccccc2)c2ccccc21	2%	82%	-21%	-13%	-20%	7%
CC(C)=CCN1C(=O)[C@]2(O[C@H](C)CC3=CCCC32)c2c(Br)cccc21 (some centres undefined)	.	.	.	.	.	3%[14.2 µM]
CCc1nn(CC(=O)N2CCN(c3cccc(C)c3C)CC2)c(=O)c2cc3occc3n12	24%[46.1 µM]	-18%	.	-6%	-10%	2%[46.1 µM]
CCCc1cc(=O)oc2cc3occ(C)c3cc12	1%	-20%	2.2µM*	.	.	0%
CCCCCCC[C@@H](C/C=C/CCC(=O)N(C)C/C(=C/Cl)C/C(=C\C(=O)N1CC(OC)=CC1=O)OC)OC	.	?	?	10µM*	?	.
Cc1ccc(NS(=O)(=O)c2ccc(NC(=O)c3ccc(Br)o3)cc2)c(C)c1	?	?	13µM*	?	-20%	?
O=C(CSc1nc2nccnc2c(=O)n1CCc1c[nH]c2ccccc12)Nc1ccccc1	16%[46.1 µM]	-6%	.	-2%	-2%	.
Cc1nc2c(ccc3nc(NC(=O)Cc4cccc5ccccc45)sc32)s1	?	?	?	9%	-17%	-3%
COC[C@@H](O)[C@H]1OCc2ccccc2[C@@H]1C=Cc1ccccc1	.	.	.	.	.	-37%[14.2 µM]
O=C(Nc1ccc(Cl)c(Cl)c1)Nc1nnc(CSc2ccccc2)s1	3.5µM*	?	?	-19%	-24%	10µM*
CCC(c1nnnn1CCc1ccccc1)N(Cc1ccco1)Cc1cc2c(C)ccc(C)c2[nH]c1=O (centres undefined)	?	1%	11µM*	.	?	14µM*
CCN1CCN(c2cc(N3CCc4ccccc4C3)c(F)cc2[N+](=O)[O-])CC1	?	-26%	4.5µM*	-15%	?	14µM*
Nc1c(C(=O)Nc2nc3ccccc3s2)sc2nc(-c3cccs3)ccc12	6.5µM*	-104%	?	.	.	5.8µM*
COc1cccc2[nH]c3c(N4CCc5ccccc5C4)ncnc3c12	?	?	11µM*	?	-25%[7.34 µM]	7%[46.1 µM]
COCc1[nH]nc2c1[C@@H](c1sccc1C)C(C#N)=C(N)O2	.	.	.	.	.	-12%
